Measurements published in PubChem BioAssay (NCI).
About 83,000 compounds went through this panel and 20% of them were active in at least one assay; those are over-represented in the sample as a whole.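 In brief: 96-well plates, 48 h treatment, single concentration, percent growth endpoint.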 Values without a mark were called inactive. Active and inactive are the calls of the source. Rule for the calls: active = growth percent below 10; inactive = the rest.

system: MDA-MB-468 breast; test: NCI-60 one-dose screen, 48 h (100 = growth as untreated, 0 = no growth, -100 = all killed); conditions: 10 µM unless noted

Row | Structure (SMILES) | growth
1 | Nc1ncn([C@@H]2O[C@H](CO)[C@@H](O)[C@H]2O)c(=O)n1 | 33.2%
2 | COc1ccc(OC)c(/C=C2\COc3ccc(O)c(O)c3C2=O)c1 | 16.6%
3 | COc1cc2nc(-c3ccc(C)cc3)cc(OCCCNCC3CCCO3)c2cc1OC (stereo not given) | 68.8%
4 | COCCOc1cnc2ccn([C@H](C)c3nnc4c(F)cc(-c5cnn(C)c5)cn34)c(=O)c2c1 | 96.7%
5 | COc1cc(/C=C/C(=O)c2ccc(NC(=O)CSc3nnc(-c4cc(-c5ccccc5)nc5ccccc45)n3-c3ccccc3)cc2)cc(OC)c1OC | 81.5%
6 | CCCOc1ccc(/C=N/Nc2cc(C)nc3ccc(Cl)cc23)cc1 | 8.78% (active)
7 | Cc1ccncc1C(N)=O | 93.8%
8 | CC(C)(C)c1cc(C(=O)Nc2ccc(C(=O)NCCN)cc2)cc(C(C)(C)C)c1 | -39.5% (active)
9 | O=C(c1nc2ccccc2[nH]1)C1C(c2ccc(Br)cc2)C2CC3CCCC[C@H]3N2[C@@]12C(=O)Nc1cc(Cl)ccc12 (stereo not given in full) | 12.5%
10 | CCc1cccc(C)c1NC(=O)c1sc2nc3c(cc2c1N)CCCCC3 | 10.8%
11 | Cn1c(=O)c(F)c(Nc2ccc(I)cc2F)c2c(=O)n(C[C@@H](O)CO)cnc21 | 77.9%
12 | OCCN1CCN(c2cc(-c3cccc(OC(F)(F)F)c3)nc3ccc(N4CCCC4)cc23)CC1 | 16.6%
13 | CCCCN(C(=O)CC)c1ccccc1 | 106%
14 | CC(C)=C1CCC(C)C/C1=N\N=C(N)N (stereo not given) | 101%
15 | CCS/C(Nc1ccccc1)=C(\C#N)C(=O)Nc1ccc(OC)cc1 | -2.63% (active)
16 | COc1cc(OC)c(S(N)(=O)=O)cc1C(=O)/C=C/c1ccc(C)cc1 | -36.2% (active)
17 | Oc1ccccc1/C=N/N=C/c1c(O)ccc2ccccc12 | 83.4%
18 | COc1nc2c(c(=O)n1C)CN(c1ccccc1)C(=O)C(C)N2 (stereo not given) | 86.3%
19 | CCOC(=O)C1=C(N)Oc2c(sc3c(F)cccc23)C1c1ccc(O)cc1 (stereo not given) | 15.3%
20 | O=C(N=Nc1c(O)[nH]c2ccc(F)cc12)c1cc2ccccc2[nH]1 | 124%
21 | CS(=O)(=O)c1ccc2c(c1)c1c(n2S(=O)(=O)c2ccc(Cl)cc2)CCCC1 | 42.3%
22 | CSc1ccc(/C(=N/N=C(N)N)c2ccc(F)cc2)cc1 | -34.6% (active)
23 | NC(=N\N=C/c1ccc(Cl)cc1Cl)/C(N)=N\N=C/c1ccc(Cl)cc1Cl | 62.8%
24 | CCCCN(CCCC)CC(O)c1ccc(OCc2ccccc2)c2ccccc12 (stereo not given) | 114%
25 | Clc1ccc2oc3c(NCCCn4ccnc4)c4ccccc4nc3c2c1 | 51.6%
